# From PubChem BioAssay AID1069 (NMMLSC, 2008)
# Active and inactive are the calls of the source.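 Rule for the calls: active = high combined rank on largest and smallest cell-count-weighted shift across three tests, rank score above 45, floors 50 and 25 (some results past the limit were not filed as active); inactive = the rest.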
# Assay: LNCaP granularity increase inducers, single-point recheck – cell-based, side scatter shift, flow cytometry, confirmation (AID 1069);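 note: LNCaP human prostate cancer cells in low-serum medium with charcoal-stripped FBS; percent of cells with raised granularity gated so DMSO controls show 10%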
# Settings: LNCaP differentiation, 4 d, stronger effect = higher value
SMILES,side scatter shift (at 100 µM),"side scatter shift (side scatter shift, at 10 µM) [%]"
C=C(C)Cn1c(-c2ccccc2)nc2ccccc21,6.3% (inactive),4.15
Cc1ccnc(NC(=O)CCC(=O)N(CC(=O)NC2CCCCC2)c2cccc(C)c2C)c1,11.1% (inactive),6.85
CCN(CC)CCCNC(=O)c1cc(-c2cccc(Cl)c2)on1,4.1% (inactive),4.25
CC(C)N1CCC2(CC1)N=C(c1ccc3c(c1)OCO3)CC(c1cc(Cl)ccc1O)N2 (configuration not stated),26.1% (inactive),18.8
CCN1C=C(Cc2cccs2)C2=C(C1)C(c1cccs1)C(C#N)=C(N)O2 (configuration not stated),20% (inactive),5.2
Cc1ccc(Cn2ccc(NC(=O)c3cc(-c4ccc(Br)cc4)on3)n2)cc1,23% (inactive),10.6
CCN1CCN(CCNC(=O)C2CCCN(Cc3nc(-c4cccc(Cl)c4)oc3C)C2)CC1 (configuration not stated),14.3% (inactive),32.2
O=C(NCCCN1CCN(c2ccccc2F)CC1)C1CCN(S(=O)(=O)N2CCOCC2)CC1,19.9% (inactive),7.2
Cc1oc(-c2ccc(Cl)cc2)nc1CN1CCCC(C(=O)NCCCN2CCOCC2)C1 (configuration not stated),42.9% (inactive),16.6
Cn1c(=O)cc(SCC(=O)NCCCN2CCN(c3ccccc3F)CC2)c2ccccc21,70.5% (active),12.8
COc1ccc(-c2cc3c(=O)n(CC(=O)NC4CCN(Cc5ccccc5)CC4)ncn3n2)cc1,36.1% (inactive),5.5
O=C(c1ccc(COCC(F)(F)F)o1)N1CCCCCC1,16.9% (inactive),4.95
Cc1cc(=O)oc(C)c1C(=O)NCCCN1CCN(c2ccccc2F)CC1,32.8% (inactive),2.1
CC(C)(C)C1CCc2onc(C(=O)Nc3cnn(Cc4ccc(F)cc4)c3)c2C1 (configuration not stated),25.8% (inactive),3.7
COc1ccc(Cc2noc(-c3ccc(C)cc3)n2)cc1,21.4% (inactive),10.1
CCOC(=O)c1[nH]c(C)c(C(=O)N2CCc3ccccc32)c1C,7.7% (inactive),15.4
CCCCOC(=O)CSc1nc2c(cc1C#N)C(=O)CC(C)(C)C2,16.3% (inactive),5.85
COc1ccc(N2CCN(CCCNC(=O)C3(S(=O)(=O)c4ccc(Cl)cc4)CC3)CC2)cc1,26.9% (inactive),2.45

SMILES,side scatter shift (at 100 µM),"side scatter shift (side scatter shift, at 10 µM) [%]"
CCOC(=O)N1CCC(NC(=O)c2cc3c(-c4ccc(Cl)cc4)nn(C)c3s2)CC1,22.5% (inactive),6.9
CCC(C)NC(=O)c1cn(C)c(=O)c2cc(OC)c(OC)cc12 (configuration not stated),25.6% (inactive),5.2
CCN1CCN(c2cc(C)c3cc(NC(=O)c4ccc(Br)o4)ccc3n2)CC1,2.8% (active),32.8
CCOC(=O)N1CCN(CC(=O)Nc2cc(C)nn2-c2nc3ccccc3s2)CC1,19.3% (inactive),2.6
Cc1ccccc1CS(=O)(=O)CCC(=O)NCCCN1CCN(c2ccccc2F)CC1,56.5% (active),6.05
O=C(NC1CCCC1)C1CCN(S(=O)(=O)c2cccc3cccnc23)CC1,15.9% (inactive),1.65
CC(C)(C)c1ccc(C(O)CCCN2CCC(C(O)(c3ccccc3)c3ccccc3)CC2)cc1 (configuration not stated),16.7% (inactive),14.8
Cc1oc(-c2ccc(Cl)cc2)nc1CN1CCCC(C(=O)NCCCN2CCCC2=O)C1 (configuration not stated),14% (inactive),13.6
CN1CCN(c2cc3c(c4c2[nH]c2ccccc24)C(=O)CC(C)(C)C3)CC1,16.1% (active),56.2
O=C(Cn1cc2c(n1)CCCC2)NCCCN1CCN(c2ccccc2F)CC1,56.4% (active),4.95
O=c1cc(N2CCc3ccccc3C2)[nH]c(=O)n1C1CCCCC1,16.8% (inactive),5.9
CCc1ccc(-c2nc(CN3CCC(C(=O)NCc4ccc(F)cc4)CC3)c(C)o2)cc1,0% (inactive),17.9
CCC(=O)N(Cc1ccco1)c1nc(-c2cc(OC)ccc2OC)cs1,13.2% (inactive),9.2
O=C(O)C1CCCCC1C(=O)Nc1cnn(Cc2ccccc2)c1 (configuration not stated),19% (inactive),5.15
Cc1cc(C)n2nc(SCC(=O)Nc3ccc(F)cc3)nc2n1,4% (inactive),2.8
COc1cc(C(=O)NCc2nnc(SCC(=O)NCc3ccccc3)o2)cc(OC)c1OC,9.6% (inactive),7.7
N=c1c(C(=O)NC2CCCC2)cc2c(=O)n3ccccc3nc2n1C1CCCC1,16.7% (inactive),7.85
COC(=O)Nc1sccc1C(=O)Nc1sccc1C(=O)OC,18.8% (inactive),8.85
